According to the supplement of paper PMC7724964:

T1: SND1 650-910 TUDOR+SNase (domain begin residue: 650, domain end residue: 910), Q7KZF4
T1 chain: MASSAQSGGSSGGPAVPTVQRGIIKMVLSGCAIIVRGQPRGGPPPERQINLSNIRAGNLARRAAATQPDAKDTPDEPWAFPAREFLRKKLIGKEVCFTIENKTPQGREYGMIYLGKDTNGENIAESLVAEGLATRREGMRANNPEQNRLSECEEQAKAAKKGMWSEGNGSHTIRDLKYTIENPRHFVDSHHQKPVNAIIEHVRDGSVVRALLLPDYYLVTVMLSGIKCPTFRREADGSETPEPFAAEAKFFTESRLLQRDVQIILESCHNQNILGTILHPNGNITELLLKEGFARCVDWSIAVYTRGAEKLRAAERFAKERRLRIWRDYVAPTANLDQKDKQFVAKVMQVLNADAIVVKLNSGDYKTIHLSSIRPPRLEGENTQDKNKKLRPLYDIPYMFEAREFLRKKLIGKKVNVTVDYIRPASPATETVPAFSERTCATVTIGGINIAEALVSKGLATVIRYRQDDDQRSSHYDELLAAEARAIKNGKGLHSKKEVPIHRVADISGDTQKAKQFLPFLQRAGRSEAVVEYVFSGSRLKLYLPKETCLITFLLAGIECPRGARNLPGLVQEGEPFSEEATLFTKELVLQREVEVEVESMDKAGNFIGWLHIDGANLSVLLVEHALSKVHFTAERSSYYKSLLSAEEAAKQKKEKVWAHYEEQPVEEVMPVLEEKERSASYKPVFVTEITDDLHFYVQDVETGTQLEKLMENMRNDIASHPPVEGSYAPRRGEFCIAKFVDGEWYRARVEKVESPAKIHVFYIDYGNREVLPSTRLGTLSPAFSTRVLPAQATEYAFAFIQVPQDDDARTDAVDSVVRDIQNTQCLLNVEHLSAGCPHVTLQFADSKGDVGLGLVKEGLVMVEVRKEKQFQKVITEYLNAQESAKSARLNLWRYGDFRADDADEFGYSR

T2: SPRED3 1-117 WH1 (domain begin residue: 1, domain end residue: 117), Q2MJR0
T2 chain: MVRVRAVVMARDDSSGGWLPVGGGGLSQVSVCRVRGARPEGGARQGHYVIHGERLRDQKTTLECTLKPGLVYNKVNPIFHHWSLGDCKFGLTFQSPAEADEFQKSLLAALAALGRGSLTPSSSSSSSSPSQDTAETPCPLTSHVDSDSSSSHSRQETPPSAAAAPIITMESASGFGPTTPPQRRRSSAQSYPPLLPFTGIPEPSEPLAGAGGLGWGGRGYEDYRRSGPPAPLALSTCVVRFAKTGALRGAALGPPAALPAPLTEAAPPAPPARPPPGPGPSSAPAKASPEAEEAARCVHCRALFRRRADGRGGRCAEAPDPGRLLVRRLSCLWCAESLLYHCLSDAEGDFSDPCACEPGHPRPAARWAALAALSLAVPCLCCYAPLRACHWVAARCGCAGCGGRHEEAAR

T3: SPRED2 1-124 WH1 (domain begin residue: 1, domain end residue: 124), Q7Z698
T3 chain: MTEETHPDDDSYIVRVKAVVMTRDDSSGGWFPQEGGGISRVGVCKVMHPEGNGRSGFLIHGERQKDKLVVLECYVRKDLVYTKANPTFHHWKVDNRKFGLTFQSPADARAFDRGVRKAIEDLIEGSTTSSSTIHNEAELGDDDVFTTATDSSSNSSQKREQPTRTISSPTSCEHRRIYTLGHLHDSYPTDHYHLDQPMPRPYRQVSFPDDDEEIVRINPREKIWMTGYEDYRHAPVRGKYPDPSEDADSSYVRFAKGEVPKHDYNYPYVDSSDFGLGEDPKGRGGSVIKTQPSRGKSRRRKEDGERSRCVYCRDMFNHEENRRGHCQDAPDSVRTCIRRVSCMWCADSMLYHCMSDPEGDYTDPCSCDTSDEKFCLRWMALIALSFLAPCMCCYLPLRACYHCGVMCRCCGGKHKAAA

T4: SPRED1 13-131 WH1 (domain begin residue: 13, domain end residue: 131), Q7Z699
T4 chain: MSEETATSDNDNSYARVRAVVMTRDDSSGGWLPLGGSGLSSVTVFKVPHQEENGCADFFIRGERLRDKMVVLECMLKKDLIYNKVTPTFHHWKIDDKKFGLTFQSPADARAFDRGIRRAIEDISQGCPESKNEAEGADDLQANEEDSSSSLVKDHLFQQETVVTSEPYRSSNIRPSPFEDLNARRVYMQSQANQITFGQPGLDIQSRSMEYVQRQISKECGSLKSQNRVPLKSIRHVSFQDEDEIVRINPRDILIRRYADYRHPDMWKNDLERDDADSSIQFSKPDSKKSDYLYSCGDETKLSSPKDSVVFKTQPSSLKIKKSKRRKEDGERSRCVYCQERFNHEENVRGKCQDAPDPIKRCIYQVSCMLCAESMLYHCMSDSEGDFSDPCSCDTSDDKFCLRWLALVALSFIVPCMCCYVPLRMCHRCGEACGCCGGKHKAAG

T5: SHC1 149-317 PID (domain begin residue: 149, domain end residue: 317), P29353
T5 chain: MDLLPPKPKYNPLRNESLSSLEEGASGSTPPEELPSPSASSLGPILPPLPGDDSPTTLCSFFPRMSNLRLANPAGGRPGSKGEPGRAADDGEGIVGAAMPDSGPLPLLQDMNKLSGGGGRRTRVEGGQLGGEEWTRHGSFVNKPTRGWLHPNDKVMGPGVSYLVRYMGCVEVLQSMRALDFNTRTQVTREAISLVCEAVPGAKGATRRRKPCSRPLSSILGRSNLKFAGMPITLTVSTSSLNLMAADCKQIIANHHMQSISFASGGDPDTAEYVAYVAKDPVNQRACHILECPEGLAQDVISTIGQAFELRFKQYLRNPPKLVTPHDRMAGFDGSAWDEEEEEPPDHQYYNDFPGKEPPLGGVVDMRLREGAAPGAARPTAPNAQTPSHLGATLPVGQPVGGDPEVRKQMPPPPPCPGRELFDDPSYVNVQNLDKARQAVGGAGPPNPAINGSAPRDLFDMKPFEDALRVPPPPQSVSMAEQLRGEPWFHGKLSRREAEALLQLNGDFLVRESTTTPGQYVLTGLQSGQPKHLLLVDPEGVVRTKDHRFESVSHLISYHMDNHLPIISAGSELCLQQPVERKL

T6: SPAG1 615-745 TPR_1 (domain begin residue: 615, domain end residue: 745), Q07617
T6 chain: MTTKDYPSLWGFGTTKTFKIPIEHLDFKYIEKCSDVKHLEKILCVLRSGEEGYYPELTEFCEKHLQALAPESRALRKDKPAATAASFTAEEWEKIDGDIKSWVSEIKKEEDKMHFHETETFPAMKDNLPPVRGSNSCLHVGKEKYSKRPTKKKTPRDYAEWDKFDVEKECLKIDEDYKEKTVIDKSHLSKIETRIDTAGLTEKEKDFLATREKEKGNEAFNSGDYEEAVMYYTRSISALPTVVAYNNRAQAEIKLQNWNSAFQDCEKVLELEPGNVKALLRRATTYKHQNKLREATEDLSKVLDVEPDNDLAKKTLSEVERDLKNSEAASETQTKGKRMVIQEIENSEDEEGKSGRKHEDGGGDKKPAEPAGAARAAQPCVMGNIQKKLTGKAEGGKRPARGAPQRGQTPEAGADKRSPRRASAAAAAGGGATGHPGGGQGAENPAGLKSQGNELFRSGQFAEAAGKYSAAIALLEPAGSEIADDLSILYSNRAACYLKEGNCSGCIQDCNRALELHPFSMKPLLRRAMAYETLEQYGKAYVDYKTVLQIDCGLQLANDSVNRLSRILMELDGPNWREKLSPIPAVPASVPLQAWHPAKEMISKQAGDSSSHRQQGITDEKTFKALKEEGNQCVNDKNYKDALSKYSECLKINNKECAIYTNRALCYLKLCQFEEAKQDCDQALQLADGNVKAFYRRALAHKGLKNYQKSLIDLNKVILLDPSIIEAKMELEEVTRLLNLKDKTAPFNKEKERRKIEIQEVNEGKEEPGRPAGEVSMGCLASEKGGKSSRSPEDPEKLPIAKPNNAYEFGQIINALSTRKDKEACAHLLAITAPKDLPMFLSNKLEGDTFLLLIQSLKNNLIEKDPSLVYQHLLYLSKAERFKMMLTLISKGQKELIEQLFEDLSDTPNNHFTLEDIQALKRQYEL


Biological target: T1, SND1 650-910 TUDOR+SNase (domain begin …
Experiment: phage ELISA signal ratio (GST-PRM binding over GST background); higher = stronger binding of peptide-phage to the PRM
Outline: (§1)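 An M13 phage library with randomized hexadecapeptides on the gene-8 major coat protein, each peptide lacking cysteine and flanked by glycine, was selected for five rounds against human peptide recognition domains fused to the C-terminus of glutathione S-transferase (GST) and expressed in 96-well plates. Approximately 48 clones from rounds 4 and 5 went to phage ELISA. The reported value is the ELISA signal on the GST-domain fusion over the signal on GST alone, and positive clones were sequenced.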

PWDMIWDDPSWAPMLE was tested. Which “phage ELISA signal ratio” value did it give?
The value was 7.49.

MNFMDIWDHMAIPPEQ was tested. Which “phage ELISA signal ratio” value did it give?
The value was 7.06.

How did the “phage ELISA signal ratio” value turn out when GDYMSMLFMQEWGPFN was run?
Its value is 5.51.

YDWFSAVVEDQWEKVS was tested. Which “phage ELISA signal ratio” value did it give?
Its value is 6.56.

For EELWDQWHSWVTEPDE, which “phage ELISA signal ratio” value is on record?
Its value is 4.69.

Biological target: T2, SPRED3 1-117 WH1 (domain begin residue: …
Experiment: as above
Outline: as §1

For WMWDGLAVVHMVPESV, which “phage ELISA signal ratio” value is on record?
The value was 8.68.

LDWDWVQWHFDDAMRW was tested. Which “phage ELISA signal ratio” value did it give?
The value was 7.1.

For WEWKDYEKVVHFQDMK, which “phage ELISA signal ratio” value is on record?
The value was 3.38.

TPWWETTSTVMTYIKM was tested. Which “phage ELISA signal ratio” value did it give?
The value was 19.4.

Biological target: T3, SPRED2 1-124 WH1 (domain begin residue: …
Experiment: as above
Outline: as §1

How did the “phage ELISA signal ratio” value turn out when SSMWWTDTGDMYLRPE was run?
The value was 4.88.

For GAGELEWYPIWWDVTH, which “phage ELISA signal ratio” value is on record?
The value was 17.3.

HPIFNDAGGLQGWFSY was tested. Which “phage ELISA signal ratio” value did it give?
Its value is 11.1.

For TWGWFDTGEAWSTMSM, which “phage ELISA signal ratio” value is on record?
Its value is 10.

With NLWPEVEPIMDNWQPS as the binder, how does the “phage ELISA signal ratio” value read?
Its value is 6.67.

Which “phage ELISA signal ratio” value does the source give for PVQWGDWSYPYDLSGQ here?
Its value is 12.6.

With GIVPWWHDSGDHWGPL as the binder, how does the “phage ELISA signal ratio” value read?
The value was 19.4.

GYKLWETETSWWFVPA was tested. Which “phage ELISA signal ratio” value did it give?
The value was 14.

AWFEGPFDTSHWQWEA was tested. Which “phage ELISA signal ratio” value did it give?
Its value is 7.72.

Biological target: T4, SPRED1 13-131 WH1 (domain begin …
Experiment: as above
Outline: as §1

WATVSEWGDWTTVVFN was tested. Which “phage ELISA signal ratio” value did it give?
The value was 3.55.

Biological target: T5, SHC1 149-317 PID (domain begin residue: …
Experiment: as above
Outline: as §1

Which “phage ELISA signal ratio” value does the source give for EWNKNLHWFEVFDQEV here?
Its value is 20.3.

For QVDQGEYVYGFWWEVL, which “phage ELISA signal ratio” value is on record?
The value was 9.85.

For EWGIMDSEWWGRYYEM, which “phage ELISA signal ratio” value is on record?
The value was 6.81.

With PKWEFFQDHTQDHHNQ as the binder, how does the “phage ELISA signal ratio” value read?
The value was 6.37.

Which “phage ELISA signal ratio” value does the source give for GPMIGWNQEYIFFSEH here?
Its value is 16.2.

How did the “phage ELISA signal ratio” value turn out when WEGYYQFLVPDTHTSE was run?
The value was 18.9.

ESEGSHYWNYFADAIA was tested. Which “phage ELISA signal ratio” value did it give?
The value was 18.2.

With LEEHWQWWVDDMMPME as the binder, how does the “phage ELISA signal ratio” value read?
The value was 4.84.

With HVQWINHSFMMDMPQN as the binder, how does the “phage ELISA signal ratio” value read?
Its value is 15.5.

Biological target: T6, SPAG1 615-745 TPR_1 (domain begin …
Experiment: as above
Outline: as §1

How did the “phage ELISA signal ratio” value turn out when MDLLEQQMWQDYFLWH was run?
Its value is 3.83.
